Rows were chosen to be rich in hits. Some 7.5% of all compounds tested hit in one or more screens of this group.
KinaseGlo FLuc: Counterscreen for Luciferase (Kinase-Glo TM) Inhibition | Kinase-Glo luciferase, ATP luminescence, 8 min | Potency, µM (highest dose often 38.3 µM), most hits filed as inhibitors | AID 1379, 2008 | 200,000 compounds, 0.28% hits; also: nearly all actives have a fitted effect of over 60% in size
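Compounds were added to a substrate mix at pH 7.2 (50 mM imidazole, 10 uM ATP, within the enzyme's linear range), followed by Kinase-Glo detection reagent; luminescence was measured after 8 minutes at ambient temperature.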
SMN2 splice up: qHTS Assay for Enhancers of SMN2 Splice Variant Expression; HEK293 SMN2-luciferase splicing reporter, luminescence, 30-36 h; Potency, µM (top dose mostly 46.1 µM), usual class: activators; 210,000 compounds, 2.8% hits; also: nearly all actives have a fitted effect of over 55% in size
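HEK293 cells carry an SMN2 minigene-luciferase reporter in which exon 7 inclusion puts luciferase in frame. Cells were seeded at 2000 cells/well, attached for 10-12 hours, then exposed to compounds for 30-36 hours at 37C before ONE-Glo luminescence.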
Rab9 prom act: qHTS Assay for Rab9 Promoter Activators. 320,000 compounds, 2.8% hits. Potency, µM (titrated, usually from 9.22 µM), actives largely listed as activators. Huh7 Rab9 promoter-luciferase reporter, luminescence, 24 h; also: nearly all actives have a fitted effect of over 60% in size
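Using Huh7 cells stably transfected with Rab9 promoter–luciferase, compounds were incubated 24 h at 37 °C, 5% CO2; luciferase luminescence was read 10 min after reagent addition.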
NPC1 promoter act: qHTS Assay for NPC1 Promoter Activators | Potency, µM (highest dose often 9.22 µM), actives largely listed as activators | AID 485313, 2010 | Huh7 NPC1 promoter luciferase reporter, 24 h | 320,000 compounds, 2.4% hits; also: nearly all actives have a fitted effect of over 60% in size
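Luminescence from an NPC1 promoter-driven luciferase reporter in stably transfected Huh7 cells was measured after 24 h compound treatment at 37 °C, followed by 10 min ambient incubation with luciferase detection reagent.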
FLuc modulator: qHTS profiling assay for firefly luciferase inhibitor/activator using purifed enzyme and Km concentrations of substrates (counterscreen for miR-21 project) | purified FLuc, Km substrates, luminescence inhibition | Luciferin 4-monooxygenase (Photinus pyralis), P08659 | 360,000 compounds, 6.9% hits | AID 588342, 2011 | Potency, µM (series often up to 57.5 µM), usual class: inhibitors; also: nearly all actives have a fitted effect of over 55% in size
Target sequence (P08659 whole entry, looked up): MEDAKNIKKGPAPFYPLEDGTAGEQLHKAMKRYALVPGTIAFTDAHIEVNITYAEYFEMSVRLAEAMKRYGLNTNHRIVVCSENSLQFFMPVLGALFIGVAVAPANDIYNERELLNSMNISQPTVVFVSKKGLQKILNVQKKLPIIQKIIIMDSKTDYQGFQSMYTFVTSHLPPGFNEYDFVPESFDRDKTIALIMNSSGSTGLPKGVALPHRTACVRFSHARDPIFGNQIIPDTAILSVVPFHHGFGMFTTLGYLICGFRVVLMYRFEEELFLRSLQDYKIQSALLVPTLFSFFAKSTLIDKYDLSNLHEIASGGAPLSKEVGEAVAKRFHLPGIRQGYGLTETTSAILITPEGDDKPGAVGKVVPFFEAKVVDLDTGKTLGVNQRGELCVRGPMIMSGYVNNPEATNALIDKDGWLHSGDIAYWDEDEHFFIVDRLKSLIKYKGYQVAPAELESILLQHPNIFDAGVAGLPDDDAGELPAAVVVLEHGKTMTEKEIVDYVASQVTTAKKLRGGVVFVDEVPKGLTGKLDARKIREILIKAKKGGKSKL
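Purified P. pyralis luciferase (10nM final) with 10uM D-luciferin and 10uM ATP (Km levels) in 50mM Tris acetate pH 7.5, 10mM Mg acetate, 0.01% Tween-20, 0.05% BSA; qHTS 6-point titration, ~60 µM downward; luminescence read.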
ELG1 genotox: qHTS screen for small molecules that induce genotoxicity in human embryonic kidney (HEK293T) cells expressing luciferase-tagged ELG1 | HEK293T ELG1-luciferase reporter, luminescence, 16 h | Potency, µM (highest dose often 46 µM), actives largely listed as activators | 330,000 compounds, 1.3% hits | AID 504466, 2011; also: nearly all actives have a fitted effect of over 60% in size
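Genotoxic stress is detected as increased luminescence from luciferase-tagged ELG1 in HEK293T cells, measured with ONE-Glo after a 16 hr treatment at 37 °C.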
Hits are given with their value; 0 = inactive; ? = inconclusive; - = no result given; [ ] = another dose, or the depositor's remark. Calls follow the shape of the dose curve; as a rule, active = well fitted curve in the direction sought with a large enough effect; inconclusive = small, poorly fitted or top-dose-only effect, or another doubt; inactive = no such curve, though single readings can be large; an effect the other way counts as inactive or inconclusive.

SMILES | KinaseGlo FLuc | SMN2 splice up | Rab9 prom act | NPC1 promoter act | FLuc modulator | ELG1 genotox
Cc1cc(C)cc(NC(=S)N2CCN(Cc3ccccc3)CC2)c1 | 0 | 0 | 0 | 0 | 0 | 0
COc1ccc(-c2ccc(SCC(=O)NC3CCCCC3)nn2)cc1OC | - | - | ? | 0 | 5.36µM | 0
COc1cc(NC(=O)c2cccc(C)c2)c(Cl)cc1[N+](=O)[O-] | 0 | 0 | 0 | 0 | 0 | 0
O=C(O)c1ccccc1Nc1ccc([N+](=O)[O-])cc1 | 0 | 7.1µM | ? | 0 | ? | 0
CN1CCN(/C=N/c2sc3c(c2C#N)CCCCC3)CC1 | 0 | 16µM | 2.2µM | 2.5µM | 12µM | ?
O=C(CCS(=O)(=O)c1ccccc1)NCCS(=O)(=O)c1ccccc1 | 0 | 0 | 0 | 0 | 0 | 0
CCOC(=O)C1CCN(C(=O)CSc2n[nH]c(-c3ccc(F)cc3)n2)CC1 | - | - | - | - | 0 | -
CCOc1ccc(-c2nnc(-c3ccncc3)o2)cc1 | 0 | ? | 1.6µM | 1.8µM | 9.5µM | 0
Cc1ccc(S(=O)(=O)NC(C)(C)CN2CCc3ccccc3C2)cc1 | - | - | 0 | 0 | 0 | 0
CN(C)/C=C1\C(=O)N(c2ccc([N+](=O)[O-])cc2)N=C1c1ccccc1 | 0 | ? | 5.6µM | ? | ? | 9.2µM
Cc1cc(=O)[nH]c(SCC(=O)Nc2ccc3c(c2)OCCO3)n1 | 0 | - | 0 | 0 | 0 | 0
Cc1ccccc1Nc1nnc(SCC(=O)N(C)C2CCS(=O)(=O)C2)s1 (configuration not stated) | 0 | 0 | 0 | 0 | 0 | 0
CN1C(=O)/C(=C\C(=O)c2cccs2)c2ccccc21 | 0 | 0 | 0 | 0 | 19µM | 0
COc1cccc(C2/C(=C(/O)c3ccc4c(c3)CC(C)O4)C(=O)C(=O)N2CC2CCCO2)c1 (configuration not stated) | - | - | 0 | 0 | 0 | 0
CCOc1ccc(OCC(=O)Nc2nccs2)cc1 | 11µM | 5µM | ? | 0.5µM | 0.95µM | 0.92µM
CCn1c(=O)cc(OCC(=O)NCCCN2CC(C)CC(C)C2)c2ccccc21 (configuration not stated) | 0 | ? | 0 | 0 | 0 | 16µM
O=C(CSc1ccc(C(F)(F)F)cn1)Nc1ccccc1 | - | - | 0 | 0 | 0 | 0
COc1ccc(-n2nc(C(=O)NCC(=O)N3CCOCC3)c3ccccc3c2=O)c(OC)c1 | - | - | 0 | 0 | 23.9µM | 0
O=C(NC(O)C(=O)c1ccccc1)c1ccccn1 (configuration not stated) | - | - | 0 | 0 | 15.1µM | 0
Cc1ccc([N+](=O)[O-])cc1S(=O)(=O)N1CCn2cccc2C1c1ccccc1F (configuration not stated) | - | - | - | - | 0 | -
O=C(N/N=C/C1CCCCC1)c1cc(Cl)ccc1O | 0 | 0 | 0 | 0 | 12µM | 0
Cc1c(O)ccc(/C(Cc2ccc3ccccc3n2)=N\N)c1O | - | - | 0 | 0 | 15µM | 0
Cc1cc(C)cc(NC(=O)c2sc3nc(C)cc(C)c3c2N)c1 | - | - | 3.16µM | 1.78µM | 9.53µM | ?
CC1CCN(CC(=O)Nc2ccc(N3CCCCCC3)cc2)CC1 | 0 | - | 0 | 0 | 0 | 0
CC(C)c1ccc(N2C(=O)CSC23C(=O)N(Cc2ccccc2F)c2ccccc23)cc1 (configuration not stated) | - | - | - | - | 0 | -
SMILES | KinaseGlo FLuc | SMN2 splice up | Rab9 prom act | NPC1 promoter act | FLuc modulator | ELG1 genotox
O=C(NCCc1c[nH]c2ccccc12)c1c(Cl)nc2sccn12 | 0 | 0 | ? | ? | 0 | 0
COc1ccc(OCc2cc(C(=O)NC(C)Cn3cncn3)no2)c(Cl)c1 (configuration not stated) | - | - | ? | ? | 12µM | ?
COc1ccc(/C=N/NC(=S)Nc2cccc(C(=O)O)c2)cc1OC | 0 | 0 | 0 | 0 | 5.36µM | 0
COc1cc(OC)cc(-c2cc3ncccc3cn2)c1 | - | - | 0 | 0 | ? | 0
O=C1CC(c2ccccc2)Sc2nc3ccccc3n21 (configuration not stated) | 0 | ? | 0 | 0 | 4.8µM | ?
O=C(CCn1cccn1)NCc1ccc(Cl)cc1 | - | - | - | - | 0 | -
CC(C)(C)c1ccccc1NC(=O)c1ccc(-n2cncn2)c([N+](=O)[O-])c1 | - | - | 0 | 0 | 0 | 0
Cc1cccc(N2CCN(c3ccc4cc(S(=O)(=O)N5CCC(C)CC5)ccc4n3)CC2)c1C | - | - | - | - | 0 | -
O=C(c1[nH]c2ccccc2c1Sc1ccc(Cl)cc1)N1CCCCC1 | - | - | - | - | 0 | -
CCc1nnc(NC(=O)c2cc(C)oc2C)s1 | - | - | 0 | 0 | 16.9µM | 0
CCN(CC)c1ccc(/C=N/Nc2ccccc2)c(O)c1 | 0 | 0 | 0 | 0 | 21µM | 0
Cc1ccc2nc(-c3ccc(Cl)c(NC(=O)COc4ccc([N+](=O)[O-])cc4)c3)oc2c1 | - | 0 | - | - | 0 | -
Cc1ccnc(Nc2nc(-c3ccc(O)c(O)c3)cs2)c1 | - | - | 0 | ? | 6µM | 5.8µM
Cc1ccc(OCC(=O)Nc2cccc(-c3nnc(-c4ccccc4)o3)c2)cc1 | 0 | 25.1µM | ? | ? | ? | 0
Nc1ccc(-c2cc(-c3cccc(N)c3)nc(-c3ccccc3)n2)cc1 | 0 | 0 | 0 | 0 | 0 | 0
CCn1nnc2cc(C(=O)Nc3ccc(OC)cc3)ccc21 | - | - | - | - | 0 | -
Cc1cc(/C=N/NC(=O)c2ccsc2)c(C)n1-c1cnccn1 | 0 | 0 | ? | 0 | 19µM | ?
O=C(Nc1nc2c(s1)CCCC2)C1COc2ccccc2O1 (configuration not stated) | 0 | 0.5µM | 0.32µM | 0.56µM | 0.76µM | 0.58µM
CCn1ccc(C(=O)Oc2ccc(Cl)cc2)n1 | 0 | 0 | 0 | 0 | 7.6µM | 0
O=C(CNC(=O)c1ccc(N2CCCC2=O)cc1)Nc1ccc(F)c(F)c1F | - | - | - | - | - | 0
C[C@@H]1CC[C@H]2[C@H](C)C3[C@H](C[C@H]4[C@@H]5CC=C6C[C@@H](O)CC[C@@]6(C)[C@@H]5C[C@@H](O)[C@]34C)N2C1 (some centres not stated) | 0[7.66 µM] | 0[9.22 µM] | - | - | - | -
O=C(N/N=C/c1cccc(Br)c1)c1ccc(Cn2cc(Br)cn2)o1 | 0 | 0 | 0 | 0 | 13.5µM | 0
COc1ccc(OC)c(S(=O)(=O)Nc2cccc(-c3ccc(N4CCCCC4)nn3)c2)c1 | - | - | - | - | 6µM | -
CCOC(=O)C1CCN(Cc2ccc(OCc3ccccc3)cc2)CC1 | - | - | 0 | 0 | 0 | 0
Nc1ccc2nc(-c3ccc(Cl)cc3)[nH]c2c1 | ? | ? | ? | ? | 1.9µM | 16.4µM
CCS(=O)(=O)c1ccc2oc(Nc3cccc(OC)c3)nc2c1 | 0 | 0 | ? | 0 | 17µM | 0
